Activity calls are given as the source filed them. How the source made its calls: active means hit-call score of the fitted dose curve at least 0.9, where 1 is the maximum; inactive means score below 0.9.

Read-out in assay [1]: Monokine induced gamma interferon (MIG), CXCL9 (gene 4283)
Kind of assay: BSK_3C_MIG: BioMAP Diversity Plus: 3C Assay for Monokine induced gamma interferon (MIG) Biomarker Activity (AID 2283021). The conditions noted are these: primary human endothelial cells (HUVEC); actives raise or lower the signal. The essentials: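 HUVEC primary endothelial cultures dosed with chemical; MIG quantified by ELISA at 24 h. Data fitted bidirectionally against DMSO control, with parallel SRB total-protein staining for cytotoxicity.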

A short description of assay [2]: BSK_3C_SRB: Viability Assessment in the BioMAP Diversity Plus: 3C Assay (AID 2283023).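 Further: fitted both ways against DMSO so a hit may be signal rise or drop.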 The conditions noted are these: primary human endothelial cells (HUVEC). The essentials: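 Primary human umbilical vein endothelial cells in the 3C system were read 24 h after compound dosing. Total protein was stained with 0.1% sulforhodamine B after 10% TCA fixation and read at 560 nm, with bidirectional fitting against DMSO as baseline.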

Read-out in assay [3]: Matrix Metallopeptidase 1 (MMP1), MMP1 (gene 4312)
In words: BSK_BE3C_MMP1: BioMAP Diversity Plus: BE3C Assay for Matrix Metallopeptidase 1 (MMP1) Biomarker Activity (AID 2283024). The conditions noted are these: primary human bronchial epithelial cells; actives raise or lower the signal. The essentials:
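Human primary bronchial epithelial cells (BE3C system) dosed for 24 h; MMP-1 quantified by ELISA. Bidirectional fit against DMSO; cytotoxicity tracked in parallel cultures by SRB total-protein staining.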

Assay [4] in a line: BSK_3C_Vis: BioMAP Diversity Plus: 3C Assay for Morphology Visualization (AID 2283025).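 Further: fitted both ways so gain or loss versus DMSO counts.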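 On AC50: light microscopy image of cell morphology used as background control.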 The conditions noted are these: primary human endothelial cells (HUVEC). The essentials:
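Human umbilical vein endothelial cell morphology was inspected by light microscopy 24 h after chemical dosing; scored bidirectionally relative to DMSO.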

Read-out in assay [5]: Pselectin, SELP (gene 6403)
In words: BSK_4H_Pselectin: BioMAP Diversity Plus: 4H Assay for Pselectin Biomarker Activity (AID 2283026). The conditions noted are these: primary human endothelial cells (HUVEC); actives raise or lower the signal. The essentials: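 Primary human umbilical vein endothelial cells were treated 24 h, and cell-surface P-selectin was then quantified by ELISA. Bidirectional fit versus DMSO; cytotoxicity checked in parallel cultures by SRB total-protein staining.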

Assay [6] is described as follows: BSK_4H_SRB: Viability Assessment in the BioMAP Diversity Plus: 4H Assay (AID 2283027).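 On AC50: curves fitted both ways versus DMSO so AC50 may be loss or gain.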 The settings on record: primary human endothelial cells (HUVEC). The essentials:
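Human umbilical vein endothelial cells, 24 h after chemical dosing; total protein measured by 0.1% sulforhodamine B staining after 10% TCA fixation, read at 560 nm. Bidirectional fitting against DMSO.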

Assay [7] in a line: BSK_BE3C_SRB: Viability Assessment in the BioMAP Diversity Plus: BE3C Assay (AID 2283028).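 On AC50: fitted both ways so AC50 may mark signal gain or loss versus DMSO.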 The settings on record: primary human bronchial epithelial cells. The essentials: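 Human primary bronchial epithelial cells were exposed to test chemicals for 24 h. Total protein in parallel cultures was then measured by staining with 0.1% sulforhodamine B after 10% TCA fixation, with absorbance read at 560 nm. Activity was fitted bidirectionally against DMSO.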

Read-out in assay [8]: Thrombomodulin, THBD (gene 7056)
Kind of assay: BSK_3C_Thrombomodulin: BioMAP Diversity Plus: 3C Assay for Thrombomodulin Biomarker Activity (AID 2283029). The conditions noted are these: primary human endothelial cells (HUVEC); actives raise or lower the signal. The essentials: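 Human umbilical vein endothelial cells were exposed to chemicals for 24 h; cell-surface thrombomodulin quantified by ELISA, with bidirectional fitting against DMSO baseline.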

Read-out in assay [9]: Urokinase-type plasminogen activator receptor (uPAR), PLAUR (gene 5329)
In words: BSK_4H_uPAR: BioMAP Diversity Plus: 4H Assay for Urokinase-type plasminogen activator receptor (uPAR) Biomarker Activity (AID 2283030). The settings on record: primary human endothelial cells (HUVEC); actives raise or lower the signal. In short, it runs like this: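 Primary human umbilical vein endothelial cells were exposed to chemical for 24 h before cell-surface uPAR was quantified by ELISA. Activity was fitted bidirectionally against the DMSO negative control baseline.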

Read-out in assay [10]: Vascular endothelial growth factor receptor 2 (Homo sapiens) (UniProt P35968)
Kind of assay: BSK_4H_VEGFRII: BioMAP Diversity Plus: 4H Assay for Vascular endothelial growth factor receptor 2 (VEGFR2) Biomarker Activity (AID 2283031). The settings on record: primary human endothelial cells (HUVEC); actives raise or lower the signal. The essentials:
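Primary human umbilical vein endothelial cells in the BioMAP 4H system were dosed with test chemical, and 24 h later VEGFRII was measured by ELISA. Activity was fitted bidirectionally against DMSO as negative control and baseline.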

Read-out in assay [11]: Human Leukocyte Antigen - DR isotype (HLADR), HLA-DRA (gene 3122)
Kind of assay: BSK_BE3C_HLADR: BioMAP Diversity Plus: BE3C Assay for Human Leukocyte Antigen - DR isotype (HLADR) Biomarker Activity (AID 2283032). The conditions noted are these: primary human bronchial epithelial cells; actives raise or lower the signal. The essentials: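 Human primary bronchial epithelial cells (BE3C system) exposed to compound for 24 hours; cell-surface HLA-DR measured by ELISA, fitted bidirectionally relative to DMSO. Total protein by SRB in parallel cultures tracked cytotoxicity.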

Read-out in assay [12]: Vascular cell adhesion molecule 1 (VCAM1), VCAM1 (gene 7412)
Kind of assay: BSK_4H_VCAM1: BioMAP Diversity Plus: 4H Assay for Vascular cell adhesion molecule 1 (VCAM1) Biomarker Activity (AID 2283033). The conditions noted are these: primary human endothelial cells (HUVEC); actives raise or lower the signal. In short, it runs like this:
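Primary human umbilical vein endothelial cells, 4H stimulation system, treated for 24 h; cell-surface VCAM-1 quantified by ELISA. Bidirectional fitting against DMSO; cytotoxicity tracked by SRB total-protein staining in parallel cultures.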

Read-out in assay [13]: Interferon-gamma inducible Protein 10 (IP10), CXCL10 (gene 3627)
In words: BSK_BE3C_IP10: BioMAP Diversity Plus: BE3C Assay for Interferon-gamma inducible Protein 10 (IP10) Biomarker Activity (AID 2283034). The conditions noted are these: primary human bronchial epithelial cells; actives raise or lower the signal. The essentials: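 Primary human bronchial epithelial cells, with IP-10 measured by ELISA 24 hours after chemical dosing. Bidirectional fit against DMSO; cytotoxicity checked by SRB total protein staining in parallel cultures.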

Read-out in assay [14]: Monokine induced gamma interferon (MIG), CXCL9 (gene 4283)
Kind of assay: BSK_BE3C_MIG: BioMAP Diversity Plus: BE3C Assay for Monokine induced gamma interferon (MIG) Biomarker Activity (AID 2283035). The conditions noted are these: primary human bronchial epithelial cells; actives raise or lower the signal. The essentials:
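Primary human bronchial epithelial cells treated for 24 h; MIG levels measured by ELISA, fitted bidirectionally versus DMSO. Parallel SRB total-protein staining assessed cytotoxicity.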

Read-out in assay [15]: Transforming growth factor beta 1 (TGFb1), TGFB1 (gene 7040)
In words: BSK_BE3C_TGFb1: BioMAP Diversity Plus: BE3C Assay for Transforming growth factor beta 1 (TGFb1) Biomarker Activity (AID 2283036). The settings on record: primary human bronchial epithelial cells; actives raise or lower the signal. In short, it runs like this: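 Primary human bronchial epithelial cells dosed with chemical; TGF-b1 measured by ELISA 24 h after dosing. Bidirectional curve fitting against DMSO negative control; SRB total-protein staining in parallel cultures gauged cytotoxicity.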

Read-out in assay [16]: Plasminogen activator inhibitor-1 (PAI1), SERPINE1 (gene 5054)
In words: BSK_BE3C_PAI1: BioMAP Diversity Plus: BE3C Assay for Plasminogen activator inhibitor-1 (PAI1) Biomarker Activity (AID 2283037). The conditions noted are these: primary human bronchial epithelial cells; actives raise or lower the signal. The essentials: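 Primary human bronchial epithelial cells (BE3C system) exposed 24 h; PAI-1 quantified by ELISA. Parallel sulforhodamine B staining of total protein flags cytotoxicity. Bidirectional fit versus DMSO.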

Read-out in assay [17]: urokinase plasminogen activator (uPA), PLAU (gene 5328)
In words: BSK_BE3C_uPA: BioMAP Diversity Plus: BE3C Assay for urokinase plasminogen activator (uPA) Biomarker Activity (AID 2283038).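 Further: uPA protein level quantified by ELISA in cell cultures; uPA read one day after compound addition.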 The settings on record: primary human bronchial epithelial cells; actives raise or lower the signal. In short, it runs like this: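 Human primary bronchial epithelial cells were exposed to chemical for 24 h, then uPA levels were measured by ELISA. Responses were fitted bidirectionally against DMSO as negative control and baseline. Parallel SRB staining of total protein gauged overt cytotoxicity.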

Read-out in assay [18]: Urokinase-type plasminogen activator receptor (uPAR), PLAUR (gene 5329)
Kind of assay: BSK_BE3C_uPAR: BioMAP Diversity Plus: BE3C Assay for Urokinase-type plasminogen activator receptor (uPAR) Biomarker Activity (AID 2283039).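 Further: cells exposed to compound for one day before measurement.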 The conditions noted are these: primary human bronchial epithelial cells; actives raise or lower the signal. In short, it runs like this:
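Primary human bronchial epithelial cells dosed for 24 h; uPAR quantified by ELISA with bidirectional fitting against DMSO. Overt cytotoxicity assessed in parallel cultures by SRB total-protein staining (0.1% SRB, 560 nm).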

Read-out in assay [19]: Interleukin-6 (IL6), IL6 (gene 3569)
In words: BSK_CASM3C_IL6: BioMAP Diversity Plus: CASM3C Assay for Interleukin-6 (IL6) Biomarker Activity for (AID 2283040). The settings on record: primary human coronary artery smooth muscle cells; actives raise or lower the signal.

Read-out in assay [20]: Tissue plasminogen activator (tPA), PLAT (gene 5327)
Kind of assay: BSK_BE3C_tPA: BioMAP Diversity Plus: BE3C Assay for Tissue plasminogen activator (tPA) Biomarker Activity (AID 2283041).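 Further: tPA level quantified by ELISA one day after compound addition.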 The settings on record: primary human bronchial epithelial cells; actives raise or lower the signal. The essentials: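 Primary human bronchial epithelial cells in the BE3C system, exposed to compound for 24 h. tPA was quantified by ELISA; DMSO served as baseline, with gain or loss of signal fitted. Cytotoxicity checked in parallel cultures by SRB total-protein staining.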

As to `C=CCOC(=O)C(C)(C)OC(=O)c1cc(-n2c(=O)cc(C(F)(F)F)n(C)c2=O)ccc1Cl`, the outcome in assay [1], in [2], in [3], in assay [4], in [5] and in [6] was inactive. Also, the result in [7], in assay [8], in assay [10], in assay [11], in assay [12] and in [13] was inactive. Further, the result in [14], in assay [15], in assay [16], in assay [17], in assay [18] and in [19] was inactive. Besides, the outcome in [20] was inactive. Also, in [9], the half-maximal activity concentration (AC50) is 6.97 µM (active).
For the compound `CC(C)=CC1C(C(=O)OCc2coc(Cc3ccccc3)c2)C1(C)C` (centres undefined), the outcome in assay [1], in assay [3], in assay [5], in assay [6], in assay [8] and in assay [9] was inactive. Further, the outcome in assay [10], in assay [11], in assay [13], in assay [14], in [15] and in assay [16] was inactive. In addition, the result in [17], in assay [18], in [19] and in assay [20] was inactive. The AC50 was 13.7 µM (active) in [2], 9.8 µM (active) in [4], 10.8 µM (active) in assay [7] and 4.5 µM (active) in assay [12].
For the compound `COP(=O)(OC)O/C(C)=C/C(=O)N(C)C`, the result in [1], in [2], in [3], in assay [4], in assay [5] and in assay [6] was inactive. Besides, the outcome in assay [7], in assay [8], in assay [9], in assay [10], in assay [11] and in [12] was inactive. The result in assay [13], in [14], in assay [15], in assay [16], in assay [17] and in [18] was inactive. Further, the result in assay [19] and in assay [20] was inactive.
For the compound `CCOc1nc(C(Cl)(Cl)Cl)ns1`, the result in assay [1], in assay [2], in assay [3], in assay [4], in assay [5] and in assay [6] was inactive. Further, the result in assay [7], in [8], in assay [9], in [11], in assay [12] and in assay [13] was inactive. The result in assay [14], in assay [15], in assay [16], in [17], in [18] and in assay [19] was inactive. For the same compound, in assay [20], the result was inactive.
With `CCOC(=O)C(C)OC(=O)c1cc(Oc2ccc(C(F)(F)F)cc2Cl)ccc1[N+](=O)[O-]` (centres undefined), the result in assay [1], in [3], in assay [4], in assay [5], in assay [7] and in [8] was inactive. In addition, the result in assay [10], in [12], in assay [13], in assay [14], in [15] and in [16] was inactive. In addition, the outcome in [17], in assay [18], in [19] and in assay [20] was inactive. The AC50 was 13.3 µM (active) in assay [2], 13.1 µM (active) in assay [6], 10 µM (active) in [9] and 29.7 µM (active) in assay [11].
